This is an account of results in PubChem BioAssay (NCATS).

Records with an inconclusive call do not appear. Where a call stands in place of a potency, no number is given. Calls of active or inactive are those of the source. Unless noted, calls come from the whole dose curve.

Chain of Vitamin D3 receptor (Homo sapiens) (P11473 whole entry, looked up): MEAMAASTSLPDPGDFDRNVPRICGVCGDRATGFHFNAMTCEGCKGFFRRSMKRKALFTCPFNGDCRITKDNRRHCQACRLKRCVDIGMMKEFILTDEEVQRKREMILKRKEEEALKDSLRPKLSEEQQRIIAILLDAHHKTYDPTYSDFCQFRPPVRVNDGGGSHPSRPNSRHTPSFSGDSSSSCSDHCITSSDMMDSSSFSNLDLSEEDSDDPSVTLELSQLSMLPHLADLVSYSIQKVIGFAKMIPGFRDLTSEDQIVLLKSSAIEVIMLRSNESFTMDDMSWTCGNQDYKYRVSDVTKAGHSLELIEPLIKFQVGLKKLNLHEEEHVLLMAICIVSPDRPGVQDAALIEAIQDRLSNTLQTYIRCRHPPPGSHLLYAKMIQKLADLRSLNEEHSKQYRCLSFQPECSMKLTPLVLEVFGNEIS
Chain of Peroxisome proliferator-activated receptor gamma (Homo sapiens) (P37231 whole entry, looked up): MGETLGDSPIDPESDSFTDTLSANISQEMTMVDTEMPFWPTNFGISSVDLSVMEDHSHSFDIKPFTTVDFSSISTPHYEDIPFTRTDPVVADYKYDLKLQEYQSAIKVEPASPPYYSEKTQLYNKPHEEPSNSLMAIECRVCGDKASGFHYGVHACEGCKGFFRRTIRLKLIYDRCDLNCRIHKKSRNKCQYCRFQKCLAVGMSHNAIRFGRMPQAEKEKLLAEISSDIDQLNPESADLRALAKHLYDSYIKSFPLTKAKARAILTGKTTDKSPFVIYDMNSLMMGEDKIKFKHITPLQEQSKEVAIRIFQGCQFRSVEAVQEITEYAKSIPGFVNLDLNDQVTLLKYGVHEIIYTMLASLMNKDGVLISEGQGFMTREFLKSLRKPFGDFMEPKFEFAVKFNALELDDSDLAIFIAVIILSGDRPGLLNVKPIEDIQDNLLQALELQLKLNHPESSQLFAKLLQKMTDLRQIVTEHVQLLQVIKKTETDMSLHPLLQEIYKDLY

In the first experiment the target is Peroxisome proliferator-activated receptor gamma (Homo sapiens) (UniProt P37231). The experiment can be described thus: qHTS assay for small molecule antagonists of peroxisome proliferator-activated receptor gamma signaling (AID 588537; active = well fitted inhibition curve with a large enough effect in the signal ratio, with a control signal flat, not every such curve was filed as active; the % refers to the signal ratio;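 note: reporter cells co-stimulated with 50 nM rosiglitazone agonist during compound treatment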). The settings on record: HEK293 PPARg-UAS-bla, beta-lactamase ratio, antagonist mode; series mostly up to 76.8 µM. Summed up:
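Read-out: CCF4 fluorescence (ex 405, em 460/530 nm) after 2 h at RT. Cells were HEK293 carrying a UAS-bla reporter and treated 16 h at 37 C with compound plus rosiglitazone (50 nM final). Normalized to rosiglitazone and DMSO.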
For the compound `O=S(=O)(c1ccc(O)cc1)c1ccc(O)cc1`, the Potency entry was “inactive”.

For `CN(C)P(=O)(N(C)C)N(C)C`, the Potency entry is “inactive”.

As to `CCOc1ccc(C(C)(C)COCc2cccc(Oc3ccccc3)c2)cc1`, the Potency result was “inactive”.

On to `O=c1[nH]c2ccccc2c(=O)o1`, for which the Potency entry is “inactive”.

Consider `COc1ccc(C(O)(c2cncnc2)C2CC2)cc1` (configuration not stated), for which the Potency result was “inactive”.

`CN(C)c1nc(=O)n(C2CCCCC2)c(=O)n1C`: the Potency result was “inactive”.

In the case of `C=CC1(C)OC(=O)N(c2cc(Cl)cc(Cl)c2)C1=O` (configuration not stated), the Potency entry was “inactive”.

Turning to `COC(=O)c1ccccc1CS(=O)(=O)NC(=O)Nc1nc(OC)cc(OC)n1`, the Potency result was “inactive”.

Consider `CCC[CH2][Sn]([CH2]CCC)([O]C(C)=O)[O]C(C)=O`, for which the Potency entry is “inactive”.

In the case of `O=P(O)(O)CCCl`, the Potency result was “inactive”.

For `CCCCN(CC)C(=O)SCCC`, the Potency result is “inactive”.

For `CCOP(=O)(O)C(N)=O`, the Potency result is “inactive”.

On to `COC(=O)c1ccccc1S(=O)(=O)NC(=O)N(C)c1nc(C)nc(OC)n1`, for which the Potency result is “inactive”.

For `CCOC1Oc2ccc(OS(C)(=O)=O)cc2C1(C)C` (configuration not stated), the Potency result was “inactive”.

For `COCc1cnc(C2=NC(C)(C(C)C)C(=O)N2)c(C(=O)O)c1` (configuration not stated), the Potency result was “inactive”.

On to `Clc1ccc([C@]2(Cn3cncn3)C[C@H](Br)CO2)c(Cl)c1`, for which the Potency result is “inactive”.

As to `CCNc1nc(NC(C)(C)C)nc(SC)n1`, the Potency result is “inactive”.

As to `CCCCC(CC)COC(=O)Cl` (configuration not stated), the Potency result is “inactive”.

For `CC1CCCCC1NC(=O)Nc1ccccc1` (configuration not stated), the Potency entry is “inactive”.

Take `CCOP(=S)(OCC)SCC(=O)NC(C)C`: the Potency result was “inactive”.

Regarding `CCOc1nc(NC)nc(NC(=O)NS(=O)(=O)c2ccccc2C(=O)OC)n1`, the Potency entry was “inactive”.

As to `C/C(=N\NC(=O)Nc1cc(F)cc(F)c1)c1ncccc1C(=O)O`, the Potency entry was “inactive”.

Turning to `CCC(C)n1c(=O)[nH]c(C)c(Br)c1=O` (configuration not stated), the Potency result was “inactive”.

As for `COP(=S)(OC)Oc1ccc([N+](=O)[O-])c(C)c1`, the Potency result is “inactive”.

Regarding `CCN(CC)C(=O)C(C)Oc1cccc2ccccc12` (configuration not stated), the Potency result was “inactive”.

As to `CCCCC(CC)C(=O)Cl` (configuration not stated), the Potency entry was “inactive”.

Take `CC(Oc1cc(Cl)c(Cl)cc1Cl)C(=O)O` (configuration not stated): the Potency result was “inactive”.

As for `Cc1c(F)c(F)c(COC(=O)C2C(/C=C(\Cl)C(F)(F)F)C2(C)C)c(F)c1F` (configuration not stated), the Potency result was “inactive”.

As to `CNC(=O)Oc1ccc(N(C)C)c(C)c1`, the Potency result was “inactive”.

The next experiment has as its target Vitamin D3 receptor (Homo sapiens) (UniProt P11473). The experiment in a line: qHTS assay for small molecule antagonists of vitamin D receptor signaling (AID 588541).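 Note: receptor activated by calcitriol during compound treatment.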 The settings on record: HEK293T VDR-UAS-bla, beta-lactamase ratio, antagonist mode; series mostly up to 76.7 µM. Summed up:
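VDR-UAS-bla HEK293T cells in 2% charcoal-stripped FBS were stimulated with 1-alpha,25-dihydroxyvitamin D3 (3 nM final) plus compound for 16 h at 37 C. The beta-lactamase CCF4 readout was normalized to 50 nM agonist and DMSO, and Hill fits gave IC50.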
Consider `O=S(=O)(c1ccc(O)cc1)c1ccc(O)cc1`, for which the Potency entry was “inactive”.

As to `CN(C)P(=O)(N(C)C)N(C)C`, the Potency result was “inactive”.

Take `CCOc1ccc(C(C)(C)COCc2cccc(Oc3ccccc3)c2)cc1`: the Potency result was “inactive”.

On to `O=c1[nH]c2ccccc2c(=O)o1`, for which the Potency result is “inactive”.

As to `COc1ccc(C(O)(c2cncnc2)C2CC2)cc1` (configuration not stated), the Potency result is “inactive”.

Turning to `CN(C)c1nc(=O)n(C2CCCCC2)c(=O)n1C`, the Potency result is “inactive”.

Take `COC(=O)c1ccccc1CS(=O)(=O)NC(=O)Nc1nc(OC)cc(OC)n1`: the Potency entry was “inactive”.

For the compound `CCC[CH2][Sn]([CH2]CCC)([O]C(C)=O)[O]C(C)=O`, the Potency entry is “inactive”.

On to `O=P(O)(O)CCCl`, for which the Potency result is “inactive”.

Take `CCCCN(CC)C(=O)SCCC`: the Potency entry was “inactive”.

With `CCOP(=O)(NC(C)C)Oc1ccc(S(C)=O)c(C)c1` (configuration not stated), the Potency entry is “inactive”.

For the compound `CCOP(=O)(O)C(N)=O`, the Potency result is “inactive”.

Regarding `CCOC1Oc2ccc(OS(C)(=O)=O)cc2C1(C)C` (configuration not stated), the Potency entry is “inactive”.

Turning to `COCc1cnc(C2=NC(C)(C(C)C)C(=O)N2)c(C(=O)O)c1` (configuration not stated), the Potency result is “inactive”.

Regarding `CCNc1nc(NC(C)(C)C)nc(SC)n1`, the Potency entry was “inactive”.

For `CCCCC(CC)COC(=O)Cl` (configuration not stated), the Potency entry was “inactive”.

As to `CC1CCCCC1NC(=O)Nc1ccccc1` (configuration not stated), the Potency result was “inactive”.

On to `CCOP(=S)(OCC)SCC(=O)NC(C)C`, for which the Potency result is “inactive”.

For `C/C(=N\NC(=O)Nc1cc(F)cc(F)c1)c1ncccc1C(=O)O`, the Potency result is “inactive”.

In the case of `C=CCC1=C(C)[C@@H](OC(=O)[C@@H]2[C@@H](C=C(C)C)C2(C)C)CC1=O`, the Potency result was “inactive”.

As for `C=CC(=O)OCCCCCC(C)C`, the Potency entry was “inactive”.

Turning to `CCC(C)n1c(=O)[nH]c(C)c(Br)c1=O` (configuration not stated), the Potency result is “inactive”.

For `COP(=S)(OC)Oc1ccc([N+](=O)[O-])c(C)c1`, the Potency entry is “inactive”.

Take `CC(Oc1cc(Cl)c(Cl)cc1Cl)C(=O)O` (configuration not stated): the Potency result is “inactive”.

In the case of `Nc1ccc([N+](=O)[O-])cc1Cl`, the Potency result is “inactive”.

Consider `CNC(=O)Oc1ccc(N(C)C)c(C)c1`, for which the Potency result is “inactive”.

For another experiment the target is unchanged. The experiment in a line: qHTS assay for small molecule agonists of vitamin D receptor signaling (AID 588543). The settings on record: HEK293T VDR-UAS-bla, beta-lactamase ratio, 16 h; series mostly up to 76.8 µM. The method, boiled down:
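qHTS in agonist mode: compound titrations stimulate a VDR-driven β-lactamase reporter in HEK293T cells over 16 h at 37 °C. Response normalized to 50 nM 1α,25-dihydroxyvitamin D3 = 100%, DMSO = 0%; Hill fitting gives EC50 and maximal response.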
As for `O=S(=O)(c1ccc(O)cc1)c1ccc(O)cc1`, the outcome was inactive.

On to `COc1ccc(O)c(C(C)(C)C)c1`, for which the result was inactive.

As to `O=[N+]([O-])c1ccc(Oc2ccc(C(F)(F)F)cc2[N+](=O)[O-])cc1`, the outcome was inactive.

In the case of `CN(C)P(=O)(N(C)C)N(C)C`, the outcome was inactive.

`CCOc1ccc(C(C)(C)COCc2cccc(Oc3ccccc3)c2)cc1`: the outcome was inactive.

In the case of `O=c1[nH]c2ccccc2c(=O)o1`, the result was inactive.

On to `COc1ccc(C(O)(c2cncnc2)C2CC2)cc1` (configuration not stated), for which the outcome was inactive.

`CN(C)c1nc(=O)n(C2CCCCC2)c(=O)n1C`: the outcome was inactive.

Regarding `C=CC1(C)OC(=O)N(c2cc(Cl)cc(Cl)c2)C1=O` (configuration not stated), the result was inactive.

In the case of `COC(=O)c1ccccc1CS(=O)(=O)NC(=O)Nc1nc(OC)cc(OC)n1`, the result was inactive.

As to `O=P(O)(O)CCCl`, the result was inactive.

Turning to `CCCCN(CC)C(=O)SCCC`, the outcome was inactive.

Regarding `CCOP(=O)(NC(C)C)Oc1ccc(S(C)=O)c(C)c1` (configuration not stated), the outcome was inactive.

As to `CCOP(=O)(O)C(N)=O`, the outcome was inactive.

Consider `CCOC1Oc2ccc(OS(C)(=O)=O)cc2C1(C)C` (configuration not stated), for which the result was inactive.

Take `COCc1cnc(C2=NC(C)(C(C)C)C(=O)N2)c(C(=O)O)c1` (configuration not stated): the result was inactive.

As to `CCNc1nc(NC(C)(C)C)nc(SC)n1`, the outcome was inactive.

`CCOP(=S)(OCC)SCC(=O)NC(C)C`: the result was inactive.

For `CCOc1nc(NC)nc(NC(=O)NS(=O)(=O)c2ccccc2C(=O)OC)n1`, the result was inactive.

Regarding `C/C(=N\NC(=O)Nc1cc(F)cc(F)c1)c1ncccc1C(=O)O`, the outcome was inactive.

Turning to `C=CCC1=C(C)[C@@H](OC(=O)[C@@H]2[C@@H](C=C(C)C)C2(C)C)CC1=O`, the result was inactive.

For the compound `C=CC(=O)OCCCCCC(C)C`, the outcome was inactive.

Take `CCC(C)n1c(=O)[nH]c(C)c(Br)c1=O` (configuration not stated): the result was inactive.

As for `COP(=S)(OC)Oc1ccc([N+](=O)[O-])c(C)c1`, the outcome was inactive.

With `Cc1c(F)c(F)c(COC(=O)C2C(/C=C(\Cl)C(F)(F)F)C2(C)C)c(F)c1F` (configuration not stated), the result was inactive.

Regarding `Nc1ccc([N+](=O)[O-])cc1Cl`, the result was inactive.

Consider `CNC(=O)Oc1ccc(N(C)C)c(C)c1`, for which the result was inactive.
